Reference: PubChem BioAssay (NCATS)
Records with an inconclusive call do not appear. Calls of active or inactive are those of the source. The call rests on the fitted dose curve; in most records, active means well fitted curve in the direction sought with a large enough effect; inconclusive means small, poorly fitted or top-dose-only effect, or another doubt; inactive means no such curve, though single readings can be large; an effect the other way counts as inactive or inconclusive.

Key:
[1] = Quantitative High-Throughput drug screen in 47 multiple myeloma cell lines against the NCATS MIPE library collection: MOLP8_DSMZ cell viability assay (AID 1918977); further: nearly all actives have a fitted effect of over 45% in size
How it was run: (§1)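 500 cells/well per myeloma line exposed to pinned MIPE 4.0 compounds for 48 h at 37 °C, 5% CO2. Viability read as ATP by CellTiter-Glo luminescence, normalised to DMSO-only (100%) and media-only (0%) wells.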

[2] = Quantitative High-Throughput drug screen in 47 multiple myeloma cell lines against the NCATS MIPE library collection: NCIH929_DSMZ cell viability assay (AID 1918978); further: nearly all actives have a fitted effect of over 35% in size
How it was run: as §1

[3] = Quantitative High-Throughput drug screen in 47 multiple myeloma cell lines against the NCATS MIPE library collection: OCIMY1_PLB cell viability assay (AID 1918979); further: nearly all actives have a fitted effect of over 35% in size; on viability: series mostly up to about 46 µM
How it was run: as §1

[4] = Quantitative High-Throughput drug screen in 47 multiple myeloma cell lines against the NCATS MIPE library collection: MM1S_ATCC cell viability assay (AID 1918980); further: nearly all actives have a fitted effect of over 45% in size
How it was run: as §1

[5] = Quantitative High-Throughput drug screen in 47 multiple myeloma cell lines against the NCATS MIPE library collection: MM1R_ATCC cell viability assay (AID 1918981); further: nearly all actives have a fitted effect of over 35% in size
How it was run: as §1

[6] = Quantitative High-Throughput drug screen in 47 multiple myeloma cell lines against the NCATS MIPE library collection: KMS28PE_JCRB cell viability assay (AID 1918983); further: nearly all actives have a fitted effect of over 35% in size
How it was run: as §1

[7] = Quantitative High-Throughput drug screen in 47 multiple myeloma cell lines against the NCATS MIPE library collection: KMS34_JCRB cell viability assay (AID 1918985); further: nearly all actives have a fitted effect of over 40% in size
How it was run: as §1

[8] = Quantitative High-Throughput drug screen in 47 multiple myeloma cell lines against the NCATS MIPE library collection: OPM1_PLB cell viability assay (AID 1918989); further: nearly all actives have a fitted effect of over 40% in size
How it was run: as §1

[9] = Quantitative High-Throughput drug screen in 47 multiple myeloma cell lines against the NCATS MIPE library collection: U266_ATCC cell viability assay (AID 1919864); further: nearly all actives have a fitted effect of over 35% in size
How it was run: as §1

[10] = Quantitative High-Throughput drug screen in 47 multiple myeloma cell lines against the NCATS MIPE library collection: XG6_PLB cell viability assay (AID 1919865); further: nearly all actives have a fitted effect of over 40% in size
How it was run: as §1

[11] = Quantitative High-Throughput drug screen in 47 multiple myeloma cell lines against the NCATS MIPE library collection: VP6_DJ cell viability assay (AID 1919867); further: nearly all actives have a fitted effect of over 40% in size
How it was run: as §1

[12] = Quantitative High-Throughput drug screen in 47 multiple myeloma cell lines against the NCATS MIPE library collection: PE2_PLB cell viability assay (AID 1919869); further: nearly all actives have a fitted effect of over 35% in size
How it was run: as §1

[13] = Quantitative High-Throughput drug screen in 47 multiple myeloma cell lines against the NCATS MIPE library collection: PCM6_Riken cell viability assay (AID 1919870); further: nearly all actives have a fitted effect of over 30% in size
How it was run: as §1

[14] = Quantitative High-Throughput drug screen in 47 multiple myeloma cell lines against the NCATS MIPE library collection: LP1_DSMZ cell viability assay (AID 1918982); further: nearly all actives have a fitted effect of over 35% in size
How it was run: as §1

[15] = Quantitative High-Throughput drug screen in 47 multiple myeloma cell lines against the NCATS MIPE library collection: OCIMY7_PLB cell viability assay (AID 1918987); conditions: OCI-MY7 myeloma viability, CellTiter-Glo ATP, 48 h; viability (% of DMSO): at 45.8 µM; further: nearly all actives have a fitted effect of over 65% in size
How it was run: as §1

[16] = Quantitative High-Throughput drug screen in 47 multiple myeloma cell lines against the NCATS MIPE library collection: XG1_PLB cell viability assay (AID 1919866); further: nearly all actives have a fitted effect of over 35% in size
How it was run: as §1

[17] = Quantitative High-Throughput drug screen in 47 multiple myeloma cell lines against the NCATS MIPE library collection: L363_DSMZ cell viability assay (AID 1918984); further: nearly all actives have a fitted effect of over 40% in size
How it was run: as §1

[18] = Quantitative High-Throughput drug screen in 47 multiple myeloma cell lines against the NCATS MIPE library collection: OCIMY5_PLB cell viability assay (AID 1918988); further: nearly all actives have a fitted effect of over 65% in size
How it was run: as §1

[19] = Quantitative High-Throughput drug screen in 47 multiple myeloma cell lines against the NCATS MIPE library collection: SKMM1_PLB cell viability assay (AID 1919863); conditions: SKMM1 myeloma viability, CellTiter-Glo ATP, 48 h; viability: stronger effect = lower value; further: nearly all actives have a fitted effect of over 35% in size; on viability: series mostly up to about 46 µM
How it was run: as §1

[20] = Quantitative High-Throughput drug screen in 47 multiple myeloma cell lines against the NCATS MIPE library collection: UTMC2_PLB cell viability assay (AID 1919868); conditions: CellTiter-Glo ATP luminescence, 48 h; viability (% of DMSO control): at 45.8 µM; further: nearly all actives have a fitted effect of over 55% in size
How it was run: as §1
Potency means the concentration at half of the fitted maximal effect.

O=C(CCN1CCN(C(=O)OCc2cc(Cl)cc(Cl)c2)CC1)c1ccc2[nH]c(=O)oc2c1
active: Potency [4] 13.2 µM | Potency [5] 18.7 µM
inactive: Potency [1] | Potency [2] | Potency [3] | Potency [6] | Potency [7] | Potency [8] | Potency [9] | Potency [10] | Potency [11] | Potency [12] | Potency [13]

CC(C(=O)O)c1ccc(-c2ccccc2)c(F)c1 (stereo not drawn)
inactive: Potency [1] | Potency [3] | Potency [5] | Potency [14] | Potency [6] | Potency [7] | Potency [8]
active: Potency [2] 16.6 µM | Potency [15] 14.8 µM | Potency [9] 20.9 µM | Potency [10] 20.9 µM | Potency [16] 9.35 µM | Potency [11] 13.2 µM | Potency [13] 14.8 µM

O=C1C(Cl)=C(NCCN2CCOCC2)C(=O)c2ncccc21
active: Potency [1] 2.96 µM | Potency [2] 7.43 µM | Potency [3] 6.62 µM | Potency [4] 3.32 µM | Potency [5] 3.32 µM | Potency [14] 8.33 µM | Potency [6] 4.18 µM | Potency [17] 3.72 µM | Potency [7] 4.18 µM | Potency [15] 3.32 µM | Potency [18] 2.35 µM | Potency [19] 4.18 µM | Potency [9] 5.9 µM | Potency [10] 7.43 µM | Potency [11] 7.43 µM | Potency [20] 8.33 µM | Potency [12] 2.35 µM | Potency [13] 8.33 µM

CC(C)OC(=O)CCCC=CC[C@@H]1[C@H](C=C[C@@H](O)COc2cccc(C(F)(F)F)c2)[C@H](O)C[C@@H]1O
active: Potency [1] 26.4 µM | Potency [2] 18.7 µM | Potency [14] 14.8 µM | Potency [7] 13.2 µM | Potency [15] 14.8 µM | Potency [18] 16.6 µM | Potency [8] 18.7 µM | Potency [9] 20.9 µM | Potency [10] 16.6 µM | Potency [16] 18.7 µM | Potency [20] 16.6 µM | Potency [12] 16.6 µM | Potency [13] 20.9 µM

COc1cc2ncnc(Nc3ccc(F)c(Cl)c3)c2cc1OCCCN1CCOCC1
active: Potency [1] 48.1 µM | Potency [2] 4.29 µM | Potency [3] 48.1 µM | Potency [5] 21.5 µM | Potency [14] 48.1 µM | Potency [6] 42.9 µM | Potency [17] 8.55 µM | Potency [7] 42.9 µM | Potency [15] 1.08 µM | Potency [18] 2.15 µM | Potency [8] 4.29 µM | Potency [19] 67.9 µM | Potency [9] 30.3 µM | Potency [10] 0.0762 µM | Potency [11] 6.79 µM | Potency [20] 17.1 µM | Potency [12] 13.6 µM | Potency [13] 6.05 µM

COc1cccc(-c2cc(=O)c3ccccc3o2)c1N
active: Potency [2] 0.332 µM | Potency [5] 5.9 µM | Potency [15] 2.96 µM | Potency [8] 16.6 µM | Potency [9] 8.33 µM | Potency [16] 1.66 µM | Potency [11] 1.32 µM | Potency [12] 4.18 µM
inactive: Potency [1]

C[C@]12CCC3c4ccc(O)cc4CCC3C1CCC2=O (stereo partly drawn)
inactive: Potency [2] | Potency [3] | Potency [5] | Potency [9] | Potency [10] | Potency [16] | Potency [12] | Potency [13]
active: Potency [1] 20.9 µM | Potency [14] 18.7 µM | Potency [6] 11.8 µM | Potency [7] 10.5 µM | Potency [18] 0.0019 µM

CN1C[C@H]2c3ccccc3Oc3ccc(Cl)cc3[C@@H]2C1
active: Potency [18] 13.2 µM | Potency [11] 4.18 µM | Potency [13] 11.8 µM
inactive: Potency [1] | Potency [2] | Potency [3] | Potency [5] | Potency [14] | Potency [6] | Potency [9] | Potency [10] | Potency [16]

COC[C@@H](c1ccc(C(F)(F)F)cc1)N1CCN(C2(C)CCN(C(=O)c3c(C)ncnc3C)CC2)C[C@H]1C
inactive: Potency [1] | Potency [3] | Potency [14] | Potency [6] | Potency [8] | viability [19] 118%
active: Potency [2] 9.35 µM | Potency [9] 6.62 µM | Potency [10] 16.6 µM | Potency [11] 23.5 µM | Potency [13] 20.9 µM

Cc1c(NC(=O)c2ccc(C(C)(C)C)cc2)cccc1-c1cn(C)c(=O)c(Nc2ccc(C(=O)N3CCOCC3)cc2)n1
inactive: Potency [1]
active: Potency [2] 20.9 µM | Potency [4] 20.9 µM | Potency [5] 20.9 µM | Potency [15] 8.33 µM | Potency [18] 16.6 µM | Potency [8] 18.7 µM | Potency [9] 23.5 µM | Potency [10] 20.9 µM | Potency [16] 9.35 µM | Potency [12] 14.8 µM

Cc1[nH]c(C=C2C(=O)Nc3ccc(S(=O)(=O)Cc4c(Cl)cccc4Cl)cc32)c(C)c1C(=O)N1CCC[C@H]1CN1CCCC1
active: Potency [1] 16.6 µM | Potency [2] 8.33 µM | Potency [3] 26.4 µM | Potency [5] 20.9 µM | Potency [14] 23.5 µM | Potency [6] 20.9 µM | Potency [17] 2.35 µM | Potency [7] 20.9 µM | Potency [15] 10.5 µM | Potency [18] 14.8 µM | Potency [8] 8.33 µM | Potency [19] 20.9 µM | Potency [9] 23.5 µM | Potency [10] 8.33 µM | Potency [16] 5.26 µM | Potency [20] 20.9 µM | Potency [12] 20.9 µM | Potency [13] 7.43 µM

CC(C)(C)OC(=O)N[C@H]1CCCCCC=C[C@@H]2C[C@@]2(C(=O)NS(=O)(=O)C2CC2)NC(=O)[C@@H]2C[C@@H](OC(=O)N3Cc4cccc(F)c4C3)CN2C1=O
inactive: Potency [1] | Potency [3] | Potency [4] | Potency [5] | Potency [6] | Potency [17] | Potency [7] | Potency [8] | viability [19] 123% | Potency [9] | Potency [10] | Potency [11] | Potency [12]
